Consider 22 compounds from PubChem BioAssay (NCATS).

Records with an inconclusive call do not appear. Unmarked numbers belong to inactive results. The call rests on the fitted dose curve; in most records, active means well fitted cell-killing curve with a large enough effect; inconclusive means small, poorly fitted or top-dose-only effect, or effect the other way; inactive means no such curve, though single readings can be large or run the other way.

This experiment is described as follows: Cell Viability - LYMP2-005 (AID 967).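 Further: cells exposed to compound for 24 h at 37 °C.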 The conditions noted are these: LYMP2-005 lymphoblastoid cell viability; series mostly up to 92.2 µM; activity change, negative = viability loss: at the top concentration. The source says: NIH Chemical Genomics Center [NCGC]
NIH Molecular Libraries Screening Centers Network [MLSCN]
National Institutes of Environmental Health Sciences [NIEHS]
National Toxicology Program [NTP]
We have developed a 1536-well cell-based assay for quantitative high throughput screening (qHTS) against a number of cell lines to determine in vitro cytotoxicity of small molecules. This particular assay uses a human lymphoblastoid cell line (LYMP2-005) purchased from Coriell Institute for Medical Research.
NCGC Assay Protocol Summary:
The CellTiter-Glo luminescent cell viability assay (Promega) is a homogeneous method to measure the number of viable cells in culture. The end point readout of this assay is based on quantitation of intracellular ATP, an indicator of metabolic activity, using the luciferase reaction. Luciferase catalyzes the oxidation of beetle Luciferin to oxyluciferin and light in the presence of ATP. The luminescent signal is proportional to amount of ATP present.
Using the CellTiter-Glo luminescent cell viability assay, the amount of cellular ATP was measured in the lymphoblastoid cell line with complete culture medium following compound treatment for 24 hours. The assay was performed in opaque white Kalypsys 1536-well plates. In the screen, tetraoctylammonium bromide was used as positive control. Library compounds were measured for their ability to cause acute toxicity in the cell line, as reflected by a decrease in intracellular ATP levels, in a concentration-dependent manner. […] AC50 values were determined from concentration-response data modeled with the standard Hill equation.
qHTS protocol for CellTiter Glo lymphoblastoid cellular assay
[Step] [Parameter] [Value] [Description]
1. Reagent; 5 uL; 2500 lymphoblastoid cells/well
2. Time; 5 hr; 37 C incubation
4. Controls; 23 nL; Tetraoctylammonium bromide 6.4pM to 92 uM
5. Time; 24 hr; 37 C incubation
6. Reagent; 5 uL; CellTiter Glo reagent
7. Time; 30 min; Room Temperature
8. Detection; Luminescence; Viewlux plate reader
Keywords: cell viability, cytotoxicity, lymphoblastoid cell line, luminescence, NTPHTS, NTPHTS_NCGC, NIEHS, DSSTox, MLSMR, MLSCN, NIH Roadmap, qHTS, NCGC
Regarding `O=C(O)CCCCC1CCSS1` (configuration not stated), the “activity change, negative = viability loss” value is -10.4%.
As for `C=CCNC(N)=S`, the figure is -23.5%.
As for `COc1ccc(O)cc1`, the figure is 20.6%.
As to `CC(=O)Nc1cccc(O)c1`, the “activity change, negative = viability loss” value is 20.9%.
Turning to `CC1CC(OC(=O)c2ccccc2O)CC(C)(C)C1` (configuration not stated), the “activity change, negative = viability loss” value is 18%.
For `Cc1c(N(C)C)c(=O)n(-c2ccccc2)n1C`, the “activity change, negative = viability loss” value is 23%.
For the compound `CCN(CC)C(=O)c1cccc(C)c1`, the “activity change, negative = viability loss” value was 14%.
As for `Nc1ccc(S(=O)(=O)c2ccc(N)cc2)cc1`, the figure is 14.1%.
On to `CC(=O)Nc1ccc(C(=O)O)cc1`, for which the “activity change, negative = viability loss” value was -4.81%.
To `CCCC(O)C(CC)CO` (configuration not stated) belongs -0.806%; to `CCCCCCCC(=O)OCC(COC(=O)CCCCCCC)OC(=O)CCCCCCC`, 18.5%; to `O=C(c1ccccc1)C(O)c1ccccc1` (configuration not stated), 9.61%.
With `CC(=O)OCC(COC(C)=O)OC(C)=O`, the “activity change, negative = viability loss” value is 0.52%.
To `O=C1C(c2[nH]c3ccccc3c2O)=Nc2ccccc21` belongs -25.1%; to `CCCCCC(N)=O`, -38.4%; to `Cc1cc(C)nc(NS(=O)(=O)c2ccc(N)cc2)n1`, 6.45%.
For the compound `O=C1c2cccc(O)c2C(=O)c2c(O)cccc21`, the “activity change, negative = viability loss” value is -15%.
Take `CC(=O)NS(=O)(=O)c1ccc(N)cc1`: the “activity change, negative = viability loss” value is 4.45%.
As for `CCCCOC(=O)c1ccc(N)cc1`, the “activity change, negative = viability loss” value is -4.49%.
For the compound `CC(=O)Nc1ccccc1`, the “activity change, negative = viability loss” value was -5.26%.
As for `FC(F)(F)C(Cl)Br` (configuration not stated), the figure is 23.5%.
Turning to `Cc1cc(=O)[nH]c(=S)[nH]1`, the “activity change, negative = viability loss” value is 14.6%.
